From PubChem BioAssay AID588719 (Southern Research Specialized Biocontainment Screening …, 2011)
About 920 (61%) of roughly 1,500 compounds were called active. The rule behind the calls is not given here. The set was probably picked from earlier hits. This is one part of the list. Where a call stands in place of a potency, no number is given. Potency and affinity values are given separately.

Test: Vero 76 cell cytotoxicity, dose response, cytotoxicity control for VEEV inhibitor project (AID 588719)
Settings: Vero 76 cells viability, cytotoxicity counter-screen; series mostly up to 25 µM

Row | SMILES | outcome
1 | C=CCC1(CCCCC)C(=O)NC(=S)NC1=O | inactive
2 | Oc1c(C(Nc2nc3ccccc3s2)c2ccco2)ccc2cccnc12 (stereo unspecified) | inactive
3 | O=CC1=C(c2ccccc2)Oc2ccccc2O1 | inactive
4 | Cc1ccc(NC(=O)Nc2ccno2)cc1 | inactive
5 | Cc1ccc(S(=O)(=O)c2ccsc2NC(=O)c2ccccc2)cc1 | inactive
6 | Cc1cc(N/N=C/c2cccc([N+](=O)[O-])c2)nc(-n2nc(C)cc2C)n1 | inactive
7 | CC(C)(C)OC(=O)[C@H](Cc1ccccc1)NC(=O)c1nc[nH]c1C(=O)NC1CCN(C(=O)OC(C)(C)C)CC1 | inactive
8 | CC1(C)CC(=O)/C(=N/Nc2ccc(Cl)cc2)CO1 | inactive
9 | CN1CCN(c2ccc(NC(=O)c3cccc(OCc4ccccc4)c3)cc2)CC1 | inactive
10 | CCCCOc1ccc(C(=O)Nc2ccc(N3CCN(C)CC3)cc2)cc1 | inactive
11 | CCCn1cnc2c(SCc3ccccc3Cl)nc(N)nc21 | inactive
12 | CCN(CC)CCCNC(=O)c1oc2ccc(S(=O)(=O)N3CC(C)CC(C)C3)cc2c1C (stereo unspecified) | inactive
13 | O=C(NCCc1csc(-c2cccnc2)n1)c1ccccc1Br | inactive
14 | Cc1ccccc1-c1n[nH]c(=S)n1/N=C/c1c(C)nn(-c2ccccc2)c1C | inactive
15 | COc1ccccc1C1N(c2ccc(Cl)cc2)C(=O)C2CCCN21 (stereo unspecified) | inactive
16 | CNc1nc(Cl)nc2c1ncn2-c1ccccc1 | inactive
17 | Cc1cc(=O)[nH]c(N/N=C/c2ccc(OC(=O)c3cccnc3)cc2)n1 | inactive
18 | O=S1(=O)CCC(NC(=S)SCCOc2ccccc2)C1 (stereo unspecified) | inactive
19 | Nc1[nH]nc2nc(NCc3ccccc3)c3c(c12)CCN(Cc1ccccc1)C3 | inactive
20 | Cc1ccc(N2C(=O)NC(=O)/C(=C\C=C\c3ccco3)C2=O)cc1 | inactive
21 | CCc1ccc(N2C(=O)NC(=O)/C(=C\C=C\c3ccco3)C2=O)cc1 | inactive
22 | Nc1nc(CN2CCN(c3ccccn3)CC2)nc(Nc2ccc(Cl)cc2)n1 | inactive
23 | Cc1[nH]c(C)c(S(=O)(=O)N2CCN(c3cccc(C(F)(F)F)c3)CC2)c1C(=O)N1CCCCC1 | inactive
24 | COc1ccccc1OCC(=O)Nc1nc2c(s1)CCCC2 | inactive
25 | O=C1Nc2cc(C(=O)NCCCN3CCOCC3)ccc2S/C1=C/c1cccc(Cl)c1 | inactive
26 | O=C(NCCCN1CCOCC1)c1ccc(/C=C2\Oc3ccccc3N(Cc3ccccc3F)C2=O)cc1 | inactive

Row | SMILES | outcome
27 | COc1cc(NC(=S)N(C)C)c(OC)cc1Cl | inactive
28 | COC(=O)c1cc(Cl)c(NC(=O)c2ccc(C(C)(C)C)cc2)cc1OC | inactive
29 | CCc1ccc(-c2cc3c(=O)n(CC(=O)NCCCN4CCN(CC)CC4)nc(C)n3n2)cc1 | inactive
30 | NC(=O)C1=C[C@H](C2CCCCC2)C[C@H](OCc2ccc(CO)cc2)O1 | inactive
31 | O=C(NC1CC1)C1=C[C@@H](C2CCCCC2)C[C@@H](OCc2ccc(CO)cc2)O1 | inactive
32 | Cc1cccc(NC(=O)C(C)Sc2nc3ccccc3c(=O)n2CCCN2CCOCC2)c1 (stereo unspecified) | inactive
33 | CC(=O)C1C2c3ccccc3OC1(C)N=c1s/c(=C/c3cn(C)nc3C)c(=O)n12 (stereo unspecified) | inactive
34 | O=C(NC1CCN(Cc2ccccc2)CC1)c1ccc(Oc2cc(Cl)cc(Cl)c2)o1 | inactive
35 | O=C(c1ccc(-c2ccccc2)c(F)c1)C1CCCN(CCO)C1 (stereo unspecified) | inactive
36 | c1ccc(COC(CN2CCCCCC2)CN2CCCCCC2)cc1 | inactive
37 | COc1cc2c(cc1OC)C13CCN4CC5=CCOC(CC(=O)O)C(C5CC41)C3N2 (stereo unspecified) | inactive
38 | Cc1c(-c2ccc(OCc3ccccc3)cc2)nc2ccccc2c1C(=O)O | inactive
39 | C[C@@H]1CN([C@H](C)CO)C(=O)CCCn2nncc2CO[C@@H]1CN(C)C(=O)Nc1ccc(N2CCCCC2)cc1 | inactive
40 | COc1cccc(/C=C/c2n[nH]c(=O)c(C#N)c2C)c1 | inactive
41 | CC(C)CN(C(=O)COC(=O)/C=C/c1ccc(Cl)c(Cl)c1)c1c(N)n(Cc2ccccc2)c(=O)[nH]c1=O | inactive
42 | O=C1C2C3C=CC(C4CC34)C2C(=O)N1CCCCN1CCN(c2ccc(F)cc2)CC1 (stereo unspecified) | inactive
43 | Cc1ccc(NC(=O)c2ccc(CN3CCN(C)CC3)cc2)cc1Nc1nccc(-c2cccnc2)n1 | inactive
44 | COc1ccc(-c2cc(-c3ccc(F)cc3)nc(N3CCN(C)CC3)n2)cc1 | inactive
45 | COCC(C)n1c(SCc2cc(=O)n3cc(C)ccc3n2)nc2ccccc2c1=O (stereo unspecified) | inactive
46 | Cc1ccc2oc(=O)c3cnn(CC(=O)Nc4ccccc4N4CCN(C)CC4)c3c2c1 | inactive
47 | Cc1cccc(NC(=O)CSc2nc3ccccc3nc2N2CCCC2)c1 | inactive
48 | CC(=O)c1cccc(NC(=O)/C=C/c2ccc([N+](=O)[O-])s2)c1 | inactive
49 | COc1cc(NC(=O)c2ccc(-c3cccc([N+](=O)[O-])c3)o2)ccc1NC(=O)C(C)C | inactive
50 | COc1ccc(C(Nc2cccc([N+](=O)[O-])c2)P(=O)(OC(C)C)OC(C)C)cc1 (stereo unspecified) | inactive
51 | O=C1c2cccc3cc([N+](=O)[O-])cc(c23)C(=O)N1c1ccccc1O | inactive
